Test results published in the supplement of paper PMC9262897, “Low-cost anti-mycobacterial drug discovery using engineered E. coli” (Nature Communications, 2022).
Structures can show the parent of a compound that is named as a salt. ± gives the standard deviation of the averaged measurements.

Assays:
Test in all cases: growth (OD600 after 10 h); higher = more growth (less inhibition)
[1] = test system: E. coli TESEC Alr+ wild-type control; details: compound 0.1 mM; raw OD600 reference: median of DMSO wells 0.241, cell-free background 0.041
Method: (§1)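 TESEC Mtb Alr E. coli, or the Alr+ wild-type control, in 384-well plates with Prestwick library compounds at 0.1 mM and 1% DMSO, across arabinose induction levels of 1E3 to 1E7 nM. Growth is read as OD600 after 10 h at 37 °C in triplicate biological replicates.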

E. coli TESEC Mtb Alr [2] = details: compound 0.1 mM
Method: as §1

E. coli TESEC Mtb Asd = details: compound 0.1 mM
Method: (§2)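 TESEC E. coli strains in which the native enzyme is deleted and replaced by arabinose-inducible Mtb Asd, DapB, CysH or TrpD, each grown in its selective medium. Strains were screened against the Prestwick library at 0.1 mM and 1% DMSO in 384-well format at low and high arabinose induction. Growth is read as OD600 after 10 h in triplicate.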

E. coli TESEC Mtb DapB = details: compound 0.1 mM
Method: as §2

E. coli TESEC Mtb Alr [3] = details: compound 0.1 mM; remark: listed apart in the source
Method: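 TESEC Mtb Alr E. coli (ΔaraC ΔtolC ΔentC Δalr ΔdadX, arabinose-inducible Mtb Alr) or the Alr+ wild-type control strain, grown in defined M9-fructose medium without D-alanine in 96-well plates with Prestwick library compounds at 0.1 mM and 1% DMSO. Low Alr induction is 0.1 µM arabinose and high induction is 10 mM arabinose.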

[4] = arabinose 1000 nM, raw OD600 reference: median of DMSO wells 0.294, cell-free background 0.041
[5] = arabinose 10000 nM, raw OD600 reference: median of DMSO wells 0.264, cell-free background 0.041
[6] = arabinose 100000 nM, raw OD600 reference: median of DMSO wells 0.201, cell-free background 0.041
[7] = arabinose 1000000 nM, raw OD600 reference: median of DMSO wells 0.193, cell-free background 0.041
[8] = arabinose 10000000 nM, raw OD600 reference: median of DMSO wells 0.146, cell-free background 0.041
[9] = arabinose induction (level): High, raw OD600 reference: median of DMSO wells 0.331, cell-free background 0.041
[10] = arabinose induction (level): Low, raw OD600 reference: median of DMSO wells 0.417, cell-free background 0.041
[11] = arabinose induction (level): High, raw OD600 reference: median of DMSO wells […], cell-free background 0.041
[12] = arabinose induction (level): Low, raw OD600 reference: median of DMSO wells 0.227, cell-free background 0.041
[13] = arabinose 100 nM, raw OD600 reference: median of DMSO wells 0.413, cell-free background 0.052
[14] = arabinose 10000000 nM, raw OD600 reference: median of DMSO wells […], cell-free background 0.052

Row | SMILES | growth [1] | growth (E. coli TESEC Mtb Alr [2]; [4]) | growth (E. coli TESEC Mtb Alr [2]; [5]) | growth (E. coli TESEC Mtb Alr [2]; [6]) | growth (E. coli TESEC Mtb Alr [2]; [7]) | growth (E. coli TESEC Mtb Alr [2]; [8]) | growth (E. coli TESEC Mtb Asd; [9]) | growth (E. coli TESEC Mtb Asd; [10]) | growth (E. coli TESEC Mtb DapB; [11]) | growth (E. coli TESEC Mtb DapB; [12]) | growth (E. coli TESEC Mtb Alr [3]; [13]) | growth (E. coli TESEC Mtb Alr [3]; [14])
1 | CC(C)c1ccc2oc3nc(N)c(C(=O)O)cc3c(=O)c2c1 [Amlexanox] | 0.158 ± 0.003 | 0.157 ± 0.015 | 0.307 ± 0.0078 | 0.157 ± 0.0046 | 0.248 ± 0.024 | 0.166 ± 0.011 | 0.3928 ± 0.003 | 0.23 ± 0.056 | 0.197 ± 0.0066 | 0.206 ± 0.036 | 0.0761 ± 0.019 | 0.279 ± 0.018
2 | CC1CS(=O)(=O)CCN1/N=C/c1ccc([N+](=O)[O-])o1 (stereo unspecified) [Nifurtimox] | 0.04547 ± 0.00025 | 0.0539 ± 0.0037 | 0.04127 ± 0.00031 | 0.0564 ± 0.0035 | 0.0414 ± 0.00017 | 0.0554 ± 0.00081 | 0.212 ± 0.049 | 0.237 ± 0.017 | 0.188 ± 0.029 | 0.251 ± 0.019 | 0.0469 ± 0.00035 | 0.0644 ± 0.012
3 | CC(=O)O[C@H]1C(=O)[C@@]2(C)[C@H]([C@H](OC(=O)c3ccccc3)[C@]3(O)C[C@H](OC(=O)[C@H](O)[C@@H](NC(=O)c4ccccc4)c4ccccc4)C(C)=C1C3(C)C)[C@]1(OC(C)=O)CO[C@@H]1C[C@@H]2O [Paclitaxel] | 0.23 ± 0.013 | 0.285 ± 0.019 | 0.255 ± 0.024 | 0.222 ± 0.019 | 0.2 ± 0.015 | 0.179 ± 0.018 | 0.34 ± 0.051 | 0.385 ± 0.079 | 0.209 ± 0.006 | 0.279 ± 0.059 | 0.429 ± 0.014 | 0.336 ± 0.033
4 | CC(COc1ccccc1)N(CCCl)Cc1ccccc1 (stereo unspecified) [Phenoxybenzamine hydrochloride] | 0.0435 ± 0.0034 | 0.149 ± 0.01 | 0.0397 ± 0.0001 | 0.121 ± 0.0026 | 0.03927 ± 0.00029 | 0.0621 ± 0.00078 | 0.199 ± 0.018 | 0.261 ± 0.053 | 0.175 ± 0.013 | 0.228 ± 0.011 | 0.396 ± 0.0062 | 0.0624 ± 0.018
5 | NC(=O)c1ncn([C@@H]2O[C@H](CO)[C@@H](O)[C@H]2O)n1 [Ribavirin] | 0.17 ± 0.02 | 0.0986 ± 0.0022 | 0.0798 ± 0.0011 | 0.117 ± 0.0028 | 0.0816 ± 0.0003 | 0.106 ± 0.0017 | 0.404 ± 0.036 | 0.426 ± 0.071 | 0.196 ± 0.021 | 0.203 ± 0.025 | 0.415 ± 0.046 | 0.24 ± 0.021
6 | CC[N+](CC)(CC)CCOc1cccc(OCC[N+](CC)(CC)CC)c1OCC[N+](CC)(CC)CC [Gallamine triethiodide] | 0.245 ± 0.011 | 0.308 ± 0.014 | 0.2806 ± 0.0014 | 0.233 ± 0.017 | 0.191 ± 0.0068 | 0.1674 ± 0.00091 | 0.233 ± 0.013 | 0.368 ± 0.033 | 0.19 ± 0.011 | 0.251 ± 0.037 | 0.4196 ± 0.0011 | 0.372 ± 0.017
7 | NCCC[C@H](N)CC(=O)N[C@H]1CNC(=O)[C@H]([C@H]2C[C@H](O)NC(N)=N2)NC(=O)/C(=C/NC(N)=O)NC(=O)[C@H](CO)NC(=O)[C@H](CO)NC1=O [Viomycin sulfate] | 0.178 ± 0.011 | 0.251 ± 0.012 | 0.1314 ± 0.0004 | 0.138 ± 0.0014 | 0.112 ± 0.0031 | 0.143 ± 0.0015 | 0.281 ± 0.032 | 0.268 ± 0.016 | 0.169 ± 0.0056 | 0.226 ± 0.031 | 0.226 ± 0.14 | 0.0681 ± 0.0071
8 | CCN(CC)CCc1nc(-c2ccccc2)no1 [Oxalamine citrate salt] | 0.23 ± 0.012 | 0.273 ± 0.021 | 0.27 ± 0.0036 | 0.187 ± 0.0043 | 0.187 ± 0.0094 | 0.135 ± 0.0019 | 0.307 ± 0.045 | 0.332 ± 0.031 | 0.186 ± 0.0074 | 0.216 ± 0.013 | 0.406 ± 0.011 | 0.343 ± 0.015
9 | CCc1c2c(nc3ccc(OC(=O)N4CCC(N5CCCCC5)CC4)cc13)-c1cc3c(c(=O)n1C2)COC(=O)[C@]3(O)CC [Irinotecan hydrochloride trihydrate] | 0.234 ± 0.0062 | 0.32 ± 0.0061 | 0.2556 ± 0.0019 | 0.218 ± 0.015 | 0.18 ± 0.0024 | 0.156 ± 0.0056 | 0.321 ± 0.042 | 0.414 ± 0.026 | 0.227 ± 0.0094 | 0.243 ± 0.0046 | 0.401 ± 0.0022 | 0.366 ± 0.018
10 | CNNCc1ccc(C(=O)NC(C)C)cc1 [Procarbazine hydrochloride] | 0.251 ± 0.0067 | 0.304 ± 0.012 | 0.282 ± 0.0077 | 0.217 ± 0.028 | 0.177 ± 0.019 | 0.151 ± 0.0024 | 0.359 ± 0.043 | 0.476 ± 0.083 | 0.2 ± 0.017 | 0.27 ± 0.022 | 0.4235 ± 0.0022 | 0.312 ± 0.02
11 | O=C1CCc2ccc(OCCCCN3CCN(c4cccc(Cl)c4Cl)CC3)cc2N1 [Aripiprazole] | 0.171 ± 0.013 | 0.243 ± 0.021 | 0.298 ± 0.02 | 0.15 ± 0.005 | 0.1175 ± 0.001 | 0.159 ± 0.006 | 0.21 ± 0.022 | 0.391 ± 0.036 | 0.177 ± 0.011 | 0.213 ± 0.021 | 0.0572 ± 0.0048 | 0.0531 ± 0.0021
12 | O=C1Nc2ccc(Cl)cc2[C@@](C#CC2CC2)(C(F)(F)F)O1 [Efavirenz] | 0.0395 ± 0.00017 | 0.0401 ± 0.00093 | 0.0421 ± 0.0013 | 0.0412 ± 0.0003 | 0.03963 ± 0.00025 | 0.0413 ± 0.0013 | 0.0541 ± 0.0055 | 0.0488 ± 0.0019 | 0.0481 ± 0.00017 | 0.048 ± 0.00069 | 0.259 ± 0.075 | 0.049 ± 0.00044
13 | COc1ccc2c(c1)N(C[C@H](C)CN(C)C)c1ccccc1S2 [Methotrimeprazine maleat salt] | 0.187 ± 0.0042 | 0.25 ± 0.015 | 0.274 ± 0.015 | 0.2 ± 0.0049 | 0.139 ± 0.0095 | 0.179 ± 0.002 | 0.131 ± 0.0046 | 0.2312 ± 0.0023 | 0.1934 ± 0.0013 | 0.211 ± 0.012 | 0.402 ± 0.0072 | 0.282 ± 0.02
